# Compound activity: PubChem, National Center for Advancing Translational Sciences (NCATS)
# S-ASM inh – human S-ASM enzyme inhibition | Potency, µM (doses to about 57.5 µM), most hits filed as inhibitors | hit rate 0.006% among 340,000 | P17405 | placental ASM, HMU-PC fluorogenic substrate, 60 min | AID 504937
# Target sequence (P17405 47-631 limits assumed): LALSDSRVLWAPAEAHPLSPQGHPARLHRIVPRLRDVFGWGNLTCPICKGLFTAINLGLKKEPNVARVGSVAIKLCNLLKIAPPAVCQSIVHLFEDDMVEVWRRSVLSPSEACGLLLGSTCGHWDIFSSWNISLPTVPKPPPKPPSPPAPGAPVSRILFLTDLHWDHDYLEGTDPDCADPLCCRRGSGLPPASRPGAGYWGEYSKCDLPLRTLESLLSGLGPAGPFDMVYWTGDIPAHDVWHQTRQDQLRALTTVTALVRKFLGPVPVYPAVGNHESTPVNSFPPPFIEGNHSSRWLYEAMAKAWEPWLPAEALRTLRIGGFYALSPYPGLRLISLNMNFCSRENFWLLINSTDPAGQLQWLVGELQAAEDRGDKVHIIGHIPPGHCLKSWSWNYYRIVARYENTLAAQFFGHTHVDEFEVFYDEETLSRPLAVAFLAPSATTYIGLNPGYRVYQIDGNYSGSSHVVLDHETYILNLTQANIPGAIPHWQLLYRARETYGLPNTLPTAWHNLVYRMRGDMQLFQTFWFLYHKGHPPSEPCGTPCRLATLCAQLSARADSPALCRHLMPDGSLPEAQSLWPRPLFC
#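 Human placenta-derived ASM enzyme was preincubated with compound for 10 minutes at room temperature, then given fluorogenic substrate HMU-PC0 (9 uM final) for 60 minutes at 37 °C; a pH 10 stop preceded fluorescence reading at Ex 386/Em 447 nm.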
# Akt phos inh – blocks phosphorylation of Akt | Neuro2A IGF-stimulated pAkt S473 HTRF, 20 min; hits give low values | activity change, % for hits at 50 µM | hit rate 0.32% among 360,000 | AID 651550; in the data active means activity change below about -80%; inconclusive means mostly about -51% to -80%
#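 Neuro2A cells in DMEM with 0.5% FBS, overnight at 37 deg C, given compound at single 50 µM final, then IGF (6 nM final) for 20 min at 37 deg C. Lysed; phospho-Akt Ser473 by HTRF after 24 h, 665/615 ratio.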
# Vif-APOBEC3F blk – inhibitors of Vif-A3F interaction; HeLa A3F-eYFP + Vif (tagged APOBEC3F with the HIV-1 protein that degrades it), YFP fluorescence increase; Potency, µM (doses to about 46.1 µM); hit rate 0.2% among 390,000; further: nearly all actives have a fitted effect of over 65% in size
#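 HeLa cells stably expressing Vif plus C-terminally eYFP-tagged A3F were seeded, incubated overnight at 37 deg C, dosed with compound, incubated overnight again at 37 deg C. Yellow fluorescence (Ex 488/Em 500-530) reported blocked Vif-mediated A3F-eYFP degradation.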
# Vif-A3G inh – inhibitors of Vif-APOBEC3G interaction; HeLa A3G-eYFP + Vif (tagged APOBEC3G with the HIV-1 protein that degrades it), YFP fluorescence, overnight; Potency, µM (doses to about 46.1 µM), actives largely listed as inhibitors; AID 602310; Q9HC16; hit rate 0.076% among 410,000; further: nearly all actives have a fitted effect of over 60% in size
#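 HeLa cells stably expressing Vif and C-terminally eYFP-tagged A3G, seeded overnight at 37 deg C, then exposed to compound by pintool overnight at 37 deg C. Rise in yellow fluorescence (Ex 488/Em 500-530, Acumen) marks blocked Vif-driven A3G degradation.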
# TSG101-PTAP inh – blocks PTAP/TSG101 interaction to inhibit HIV-1 budding; Q99816; Fluorescence polarization, FITC-PTAP peptide / Tsg101 binding; Potency, µM (series often up to 115 µM), usual class: inhibitors; 340,000 tested, under 10 active; active means well fitted inhibition curve with a large enough effect in the main read-out, with a control signal flat, not every such curve was filed as active; inconclusive means small, poorly fitted or top-dose-only effect, or effect the other way, or a change in a side signal; inactive means no such curve, though single readings can be large or run the other way
#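 Fluorescence polarization binding of Tsg101 binding domain (10 uM final) to FITC-labeled PTAP peptide (50 nM final) in HEPES pH 7.5 buffer with NaCl, Tween 20, EDTA, TCEP. Compounds added before peptide; binding 20 min at RT.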
# ALOX12 inh – blocks human arachidonate 12S-lipoxygenase | P18054 | Potency, µM (series often up to 108 µM), most hits filed as inhibitors | hit rate 1.1% among 580,000 | purified 12hLO, xylenol orange hydroperoxide absorbance | AID 1671190
#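 Hydroperoxide product was detected by ferrous iron/xylenol orange as the 573 to 405 nm absorbance ratio. Arachidonic acid at 40 uM (final) was turned over for 30 min at room temperature by 150 nM human 12hLO, pH 7.0 Hepes buffer, after 15 min compound preincubation.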
# A number is an active result; 0 = inactive; ? = inconclusive; - = not tested or not shown; ! = a repeat was not active; [ ] = dose if it differs, or a comment. The list is not random: actives were taken first. Their share in the collection is about 1.4%. Unless noted, the call rests on the fitted dose curve; in most records, active means well fitted curve in the direction sought with a large enough effect; inconclusive means small, poorly fitted or top-dose-only effect, or another doubt; inactive means no such curve, though single readings can be large; an effect the other way counts as inactive or inconclusive.
SMILES,S-ASM inh,Akt phos inh,Vif-APOBEC3F blk,Vif-A3G inh,TSG101-PTAP inh,ALOX12 inh
Oc1c(Cl)cc(Cl)cc1C1Nc2ccccc2-n2cccc21 (stereo not drawn),0,0,0,0,0,0
CCOC(=O)/C=c1\s/c(=C\c2ccc(C(=O)OC)cc2)c(=O)n1CC(=O)Nc1ccccc1,0,0,?,0,0,0
COc1ccc2c(c1)OC[C@H]1[C@H]2N2C(=O)CN(Cc3ccco3)C(=O)[C@@]2(C)[C@H]1c1ccccc1,0,0,0,0,0,7.1µM
Cc1nc2ccc(NC(=O)Cc3cccc(C(F)(F)F)c3)cc2s1,-,-,-,-,-,39.8µM
Cc1ccc(CN2C(=O)C(=O)c3cc(Br)cc(C)c32)cc1,-,-,0,0,-,14µM
COc1cc(OC)c(C2CC(=O)N3CN(c4ccccc4)CSC3=C2C#N)cc1OC (stereo not drawn),0,0,0,0,0,2.82µM
COc1ccc(-c2cc([C@H]3[C@@H]4C=CCC[C@@]4(C)C(=O)N3Cc3ccccc3)ccc2F)cc1OC,0,0,0,0,0,11µM
O=C1NC(c2ccccc2)Nc2c1sc(=S)n2-c1ccccc1 (stereo not drawn),0,0,0,0,0,45µM
O=c1cc(NC2CCCCCC2)[nH]c(=O)[nH]1,0,-112.0%,0,0,0,0
Cc1oc(-c2ccccc2)nc1CC(=O)NC1CCCCC1,-,-,-,-,-,0
Cn1c(=O)c2c(ncn2CC(=O)Nc2nc3ccccc3s2)n(C)c1=O,-,-,-,-,-,0
CC(NC(=O)/C(C#N)=C\c1ccc(C(C)(C)C)cc1)c1ccccc1 (stereo not drawn),-,-,-,-,-,0
C[S+](=O)([O-])N1CCCC2(C1)C(=NC1CCCC1)NC(=O)N2c1cc(F)cc(F)c1 (stereo not drawn),-,-,-,-,-,89µM
COc1cc(/C=C2\Oc3cc(O)ccc3C2=O)ccc1O,0,0,?,0,?,?
N#Cc1nc(C2CC2)oc1N1CCN(C(=O)c2ccccc2)CC1,-,-,-,-,-,0
COc1cc(C)cc2oc(=O)c(CC(=O)Nc3nc(CC(=O)O)cs3)c(C)c12,-,-,-,-,-,0
COc1ccc2c(c1)OC[C@H]1[C@H]2N2C(=O)CN(Cc3ccc(C)cc3)C(=O)[C@@]2(C)[C@H]1c1ccccc1,0,0,0,0,0,0
CCn1c(SCc2cccc(C(F)(F)F)c2)nnc1-c1ccco1,0,0,0,0,0,50µM
N#Cc1cccc(C(=O)NC2CCCCC2C(F)(F)F)c1 (stereo not drawn),-,-,-,-,-,0
O=S(c1ccccc1O)S(=O)c1ccccc1O (stereo not drawn),0,0,0,0,0,2.24µM
Cc1coc(C)c1C(=O)CC1(O)C(=O)N(CCc2ccccc2)c2ccccc21 (stereo not drawn),0,0,0,0,0,40µM
O=[N+]([O-])c1ccc(/C=N/Nc2cccc(Cl)c2)cc1,-,-,-,-,-,3.16µM
O=C1OC2(c3ccc(O)cc3Oc3cc(O)ccc32)c2ccccc21,-,-,-,-,-,0[22.9 µM]
Cc1ccccc1OCC(=O)NCC(=O)OCC(=O)c1ccc(-c2ccccc2)cc1,-,-,-,0,-,-
O=C(Nc1ccc(C23CC4CC(CC(C4)C2)C3)cc1)c1cccc[n+]1[O-],-,-,-,-,-,0
SMILES,S-ASM inh,Akt phos inh,Vif-APOBEC3F blk,Vif-A3G inh,TSG101-PTAP inh,ALOX12 inh
CCOC(=O)C1=C(CNc2ccc(C)c(Cl)c2)NC(=O)NC1c1ccc(Cl)cc1 (stereo not drawn),-,-,-,-,-,8.9µM
CC(C)(CNC(=O)CCc1ncc(-c2ccccc2F)o1)N1CCOCC1,-,-,-,-,-,0
O=C(Nc1cccc(C(F)(F)F)c1)c1nc2c(o1)CCN(Cc1cccc(F)c1)CC2,-,-,-,-,-,0
CC(C)(C)c1ccc(OCCn2cc(C(=O)C(F)(F)F)c3cc(Br)ccc32)cc1,-,-,-,-,-,0
CCCS(=O)(=O)Nc1ccc(N2CCCCC2)c(S(=O)(=O)Nc2ccccc2OC)c1,0,0,0,0,0,32µM
O=C1CSc2ccc(S(=O)(=O)N3CCCCC3)cc2N1,-,-,-,-,-,0
Cc1ccccc1C(=O)NNC(=S)NC(=O)COc1ccccc1,0,0,0,0,0,3.5µM
CN1/C(=C\C(=O)COC(=O)c2ccc(O)c(O)c2)C(C)(C)c2ccccc21,0,0,?,0,0,10µM
CCOc1cccc2sc(NC(=O)c3ccc(S(=O)(=O)N4CCCCC4)cc3)nc12,-,-,0,0,-,44.7µM
CCCCn1c(N)c(N(CC(C)C)C(=O)c2cc(-c3ccco3)nc3ccccc23)c(=O)[nH]c1=O,0,0,0,0,0,40µM
CC(C)C(C)(C#N)NC(=O)COc1ccc2ccc(=O)oc2c1 (stereo not drawn),-,-,-,-,-,0
Cc1c(CCl)cc(C(=O)O)cc1CCl,-,-,-,-,-,5.6µM
COC[C@H]1CCCN1C(=O)C[C@@H]1O[C@H](CNS(=O)(=O)c2ccccc2)[C@@H](O)[C@H]1O,-,-,-,-,-,40µM
COc1cc2c(cc1NC(=O)CSc1nc3ccccc3o1)oc1ccccc12,-,-,-,-,-,0
S=C1NCCc2ccc(Cl)cc2C1c1ccccc1Cl (stereo not drawn),0,0,0,0,0,32µM
N#CC1=C2SCN(c3ccccc3)CN2C(=O)CC1c1c(Cl)cccc1Cl (stereo not drawn),0,0,0,0,0,3.16µM
O=[N+]([O-])c1ccc(N2CCN(Cc3ccccc3)CC2)c2c1no[n+]2[O-],-,0,?,7.9µM,-,0
Cc1cccc(C)c1NC(=O)CN(C)C(=O)CSc1ccc(F)c(F)c1,-,-,-,-,-,0
Cc1ccc2nc(N3C(=O)C(O)=C(C(=O)c4ccco4)C3c3ccc(O)cc3)sc2c1 (stereo not drawn),-,-,-,-,-,22µM!
